TIM10 inh – TIM10 yeast growth inhibition | 330,000 tested, 1.4% active | S. cerevisiae TIM10 strain growth, BacTiter-Glo luminescence, 24 h | inhibition, % at 10 µM;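 active means inhibition of 40% or more at the single tested concentration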;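 further: wild-type TIM10 isogenic control strain grown at permissive 25 °C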
tim10-1 inh – inhibits growth of tim10-1 mutant yeast. S. cerevisiae tim10-1 ts strain growth, BacTiter-Glo, 24 h. inhibition, % at 20 µM. 330,000 tested, 2.2% active. AID 463190;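 active means inhibition of at least 40%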;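 further: mutant grown at 25 °C; 0% = DMSO wells with yeast and 100% = wells holding no yeast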
SKKanGAS inh – blocks kanamycin growth of S. pyogenes SKKanGAS strain; BacTiter-Glo, 6 h; AID 1662; inhibition, % at 7.5 µM; 300,000 tested, 1.3% active;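 active means mean replicate score, as percent of positive control median, at least 50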;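 further: strain carries kanamycin resistance gene driven by streptokinase promoter and grows in 40 µg/ml kanamycin; loss of luminescence reflects streptokinase promoter inhibition or plain growth inhibition; 0% = median of DMSO wells and 100% = positive control at its reference dose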
tim23-1 inh – tim23-1 yeast growth inhibition; inhibition, % at 20 µM; 330,000 tested, 1.3% active; AID 463212; S. cerevisiae tim23-1 growth, BacTiter-Glo luminescence, 24 h;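 active means growth inhibition of the mutant yeast at or above 50%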;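 further: temperature-sensitive mutant grown at 25 °C; plate controls were DMSO-treated mutant yeast for no effect and medium wells lacking yeast for full effect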
PfHsp90 set2 – inhibits growth of yeast expressing Plasmodium falciparum Hsp90 | inhibition, % at 9.4 µM | S. cerevisiae expressing PfHsp90, BacTiter-Glo ATP, 48 h; yeast lacking PDR1 and PDR3 efflux regulators | 310,000 tested, 0.32% active | AID 504621;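 active means every replicate shows inhibition above about 80%, whatever the replicate mean, limit read from the data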;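 further: 0% = DMSO neutral controls and 100% = 20 µM radicicol positive controls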
EBI2 antag – antagonists of human EBI2 receptor | P32249 | EBI2 beta-arrestin recruitment, luminescence, 7a,25-OHC stimulated | inhibition, % at 5 µM | 360,000 tested, 0.81% active; in the data active means inhibition above about 38%;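 further: enzyme fragment complementation signal reports receptor beta-arrestin coupling in cells; 0% = agonist plus DMSO wells and 100% = wells without agonist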
Target sequence (P32249 whole entry, looked up, the tested form may be a part): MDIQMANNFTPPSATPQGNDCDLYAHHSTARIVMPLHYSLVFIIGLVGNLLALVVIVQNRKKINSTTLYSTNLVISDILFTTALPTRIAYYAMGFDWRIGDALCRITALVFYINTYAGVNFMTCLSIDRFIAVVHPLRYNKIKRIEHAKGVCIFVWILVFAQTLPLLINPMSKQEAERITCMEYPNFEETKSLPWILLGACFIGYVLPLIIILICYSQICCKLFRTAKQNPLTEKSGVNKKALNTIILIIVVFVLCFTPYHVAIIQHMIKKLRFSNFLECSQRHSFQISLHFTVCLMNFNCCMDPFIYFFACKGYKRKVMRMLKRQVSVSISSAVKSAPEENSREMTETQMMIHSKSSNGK
tim10-1 confirm – tim10-1 yeast growth inhibition, confirmed. 7,400 tested, 56% active. shares compounds with tim10-1 inh. S. cerevisiae tim10-1 ts strain growth, BacTiter-Glo, 24 h. AID 463213. inhibition, % at 20 µM;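 active means inhibition of yeast growth at or above a set limit in either of two repeat tests at 20 µM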;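 further: tim10-1 mutant grown at permissive 25 °C to find synthetic lethal compounds; 0% = DMSO yeast wells and 100% = medium wells without yeast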
* = called active by the depositor; u = inconclusive; x = no result given. The list is not random: actives were taken first. Their share in the collection is about 4.7%.

SMILES	TIM10 inh	tim10-1 inh	SKKanGAS inh	tim23-1 inh	PfHsp90 set2	EBI2 antag	tim10-1 confirm
CC(C)C1O/C(=N/C(=O)Nc2ccc(Cl)c(Cl)c2)NC1=O (stereo not drawn)	36	57*	79*	50	x	-2	47*
O=C(CS(=O)(=O)c1ccccc1)c1cc2ccccc2oc1=O	17	42*	-5	50	-5	-1	1
O=C(Cc1nc2ccccc2[nH]1)c1ccc(Br)cc1	17	20	u	24	11	7	x
Cc1cccc(Cn2c(O)c(N=NC(=S)Nc3ccccc3F)c3ccccc32)c1	6	24	38	0	-15	-1	x
CC1CCN(S(=O)(=O)c2ccc(C(=O)Nc3nnc(C4CC4)o3)cc2)CC1	20	41*	17	38	x	5	10
CCOC(=O)c1ccc(N2C(=O)CC(N3CCC(Nc4ccc(F)cc4)CC3)C2=O)cc1 (stereo not drawn)	35	57*	-5	15	128*	-5	50*
COc1cc(NC(=O)CCc2c(C)noc2C)c(C(=O)O)cc1OC	x	x	x	x	x	-4	x
Cc1ccc(S(=O)(=O)N2CCC[C@H]2C(=O)OC(C)C(=O)Nc2ncc(Cl)cc2Cl)cc1 (stereo partly drawn)	14	41*	-3	6	3	5	22
CC(C)(C)c1ccc(OC(=O)CN2C(=O)C3C4CCC(C4)C3C2=O)cc1 (stereo not drawn)	24	42*	3	26	-56	-9	26
CCC(=O)Nn1cnc2c(c1=O)C1(CCCCC1)Cc1ccccc1-2	26	50*	-1	33	-8	7	37*
O=C(c1ccc(Cl)cc1)c1ccc(CN2C(=O)c3ccccc3C2=O)o1	23	41*	6	17	-82	12	12
O=C(NC(=S)Nc1ccc(N2CCOCC2)cc1)c1ccccc1	6	28	9	-1	10	-12	x
CC(=NNC(=O)c1ccc(NS(=O)(=O)c2ccc(Br)cc2)cc1)c1cccnc1	-3	-1	x	5	-17	0	x
Cc1onc(-c2ccccc2Cl)c1C(=O)N1CCN(c2nc3ccccc3s2)CC1	33	49*	8	32	2	-6	29
O=C(c1ccco1)N1CCN(Cc2ccc(F)cc2)CC1	-5	-5	4	0	-2	-8	x
O=C(CSc1ccc([N+](=O)[O-])cn1)Nc1cc(C(F)(F)F)ccc1N1CCOCC1	4	21	11	15	2	19	x
COc1cc2c(C(=O)N3CCN(c4cccc(Cl)c4)CC3)cn(CC(C)C)c(=O)c2cc1OC	25	28	20	27	-14	9	x
O=C(NCCc1cccnc1)c1cc(COc2ccc(F)cc2Cl)on1	3	45*	-15	29	12	4	18
O=C(NC(=S)Nc1ccccc1Br)c1ccco1	14	21	-12	31	-12	11	x
CC1CCN(S(=O)(=O)c2ccc3c(c2)NC(=O)CS3)CC1	23	42*	-1	46	-2	4	23
COc1cc(OC)c(C2C=CC(=O)CC2)c(OC)c1 (stereo not drawn)	x	x	x	x	x	-1	x
COc1ccc(N(CC(=O)N2CCN(C)CC2)S(=O)(=O)c2cc(C)ccc2OC)cc1Cl	5	8	-8	11	-8	-2	x
CC(=O)c1cccc(NC(=S)NC(=O)c2cncc(Br)c2)c1	15	34	5	36	-14	4	x
O=C(CCC(=O)N1CCOCC1)Nc1ccc(Cl)c(Cl)c1	11	-13	-1	-12	-6	0	x
Cc1ccc2nc(NC(=O)C3CCCN(S(=O)(=O)c4cccc5nsnc45)C3)sc2c1 (stereo not drawn)	32	41*	27	26	-12	11	20
SMILES	TIM10 inh	tim10-1 inh	SKKanGAS inh	tim23-1 inh	PfHsp90 set2	EBI2 antag	tim10-1 confirm
CC(C)Oc1cccc(C(=O)Nc2ccc(Br)cc2F)c1	-11	1	3	6	-7	9	x
CCC(=O)Nc1nnc(S(=O)(=O)N2CCc3ccccc32)s1	1	49*	6	7	-13	-9	6
COc1cc(/C=C2/SC(=O)NC2=O)ccc1OCc1ccccc1	4	17	28	16	-12	-4	x
Cc1cccc(/C=C2\CS/C(=C\c3cccc(C)c3)C2=O)c1	24	44*	-2	49	3	3	36*
Clc1nssc1=Nc1ccccc1	x	x	x	x	x	9	x
COc1cc(NC(=O)C2CC(c3c(F)cccc3Cl)=NO2)c(OC)cc1Cl (stereo not drawn)	-4	12	31	26	-40	8	x
CCCCNc1c(-c2ccc(OC)c(SC3CCCCC3)c2)nc2ccc(C)cn12	14	22	x	43	-1	-22	x
CCCCCc1ccc(OCCCC[n+]2ccccc2)c(CCCCC)c1	-295	43*	u	-24	38	6	32*
Cc1ccn2c(NC3CCCC3)c(-c3cccs3)nc2c1	21	46*	-1	33	-13	7	31*
CC(C)(C)OC(=O)NCC12C=CC(O1)C1C(=O)N(Cc3ccccc3)C(=O)C12 (stereo not drawn)	3	12	2	10	50	-1	x
Cc1cc(Cl)ccc1NC(=S)NCCC(c1ccccc1)c1ccccc1	30	40*	66*	12	-25	15	15
COc1ncccc1C(=O)NC1CCCc2c1cnn2-c1cc(C)cc(C)c1 (stereo not drawn)	21	48*	5	21	-9	19	8
CCc1cc(-c2n[nH]c(=S)n2-c2cccc(C)c2)cs1	22	43*	-9	36	-17	-9	30*
CCc1nc2c(OCCn3cccc3)cccn2c1N(C)C(=O)c1ccccc1F	x	x	x	x	x	-4	x
COc1ccccc1/C=C/CN1CCSCC1	-3	-7	4	4	-8	0	x
O=C(CN1C(=O)NC2(CCc3ccccc32)C1=O)Nc1ccc(Cl)cc1F (stereo not drawn)	x	x	x	x	x	-1	x
CC(C)c1ccc(NC(=O)CCCN2C(=S)NC(C)(C)CC2C)cc1 (stereo not drawn)	15	43*	-7	38	x	-2	10
Cc1nnc(SCc2ccc(Cl)c(Cl)c2)s1	2	15	-5	6	-22	-19	x
Cc1c(NC(=O)C(C)OC(=O)c2cc(Cl)ccc2O)c(=O)n(-c2ccccc2)n1C (stereo not drawn)	-2	10	-6	-4	-4	-6	x
Cc1ccc(C(=O)NC(=S)NCC(=O)c2ccccc2)cc1	4	11	-5	-3	-8	2	x
Nc1c(C(O)(C(F)(F)F)C(F)(F)F)cc(C(O)(C(F)(F)F)C(F)(F)F)c2ccccc12	16	32	23	11	-1	-21	x
CCCCCCCCC(=O)O	12	45*	10	43	x	-3	2
